Bioassay records as filed in PubChem BioAssay.
Most compounds without a hit are left out; they make up all but 1.5% or so of the library.
EBV gp42 inh: Epstein-Barr virus gp42 inhibitors, primary screen, biochemical, uHTS, fluorescence polarization; Fluorescence polarization binding assay, mP read-out; inhibition, % (tested at 21.74 µM); actives 0.42% (n = 220,000); in the data active means inhibition above about 50%
Target sequence (Q1HVG2 whole entry, looked up): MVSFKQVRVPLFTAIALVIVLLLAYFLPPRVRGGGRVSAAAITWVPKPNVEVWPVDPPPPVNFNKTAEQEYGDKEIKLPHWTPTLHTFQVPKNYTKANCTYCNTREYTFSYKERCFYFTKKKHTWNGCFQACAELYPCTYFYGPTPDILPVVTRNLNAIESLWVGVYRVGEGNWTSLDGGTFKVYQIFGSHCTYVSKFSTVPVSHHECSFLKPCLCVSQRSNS
eLon inh: inhibitors of E. coli Lon protease, primary screen, biochemical, fluorescence polarization; actives 0.42% (n = 360,000); inhibition, % at 7.94 µM; P0A9M0; purified E. coli Lon protease; in the data active means inhibition above about 13%, passing the limit was not always enough;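 further: 0% = enzyme with probe and DMSO and 100% = no enzyme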
Bcl-xL primary: inhibitors of human Bcl-xL, primary screen, biochemical, fluorescence polarization, HTS; actives 0.7% (n = 320,000); inhibition, % at 10.9 µM; GST-Bcl-xL / FITC-Bim BH3 peptide fluorescence polarization;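 active means inhibition above the mean of all tested compounds plus 3 SD, cutoff set per campaign, cut at about 30% in these data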;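 further: 0% = DMSO wells and 100% = unlabeled Bim-BH3 peptide competitor; inhibitors lower millipolarization by displacing the labeled peptide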
Target sequence (Q07817 whole entry, looked up): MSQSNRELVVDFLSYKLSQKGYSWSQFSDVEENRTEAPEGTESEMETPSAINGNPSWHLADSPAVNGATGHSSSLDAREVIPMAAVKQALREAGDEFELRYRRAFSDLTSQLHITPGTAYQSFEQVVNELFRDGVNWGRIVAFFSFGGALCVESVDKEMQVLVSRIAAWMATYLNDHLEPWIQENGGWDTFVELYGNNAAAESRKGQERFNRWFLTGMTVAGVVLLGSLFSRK
MCL1 BIM primary: inhibitors of MCL1 binding to BIM-BH3, primary screen, biochemical, fluorescence polarization | Induced myeloid leukemia cell differentiation protein Mcl-1 (Homo sapiens), Q07820 | GST-MCL1 / FITC-Bim-BH3 fluorescence polarization | inhibition, % at 10.9 µM | actives 0.68% (n = 320,000) | AID 2057, 2009;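 active means inhibition above the mean inhibition of all tested compounds plus 3 SD, set per campaign, cut at about 40% in these data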;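 further: 0% = DMSO wells and 100% = unlabeled Bim-BH3 peptide control; higher means more loss of mP so more displacement of Bim peptide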
GLD-1 TGE inh: GLD-1/TGE RNA complex disruptors, primary screen, biochemical, fluorescence polarization. inhibition, % at 5.96 µM. purified GLD-1 + fluorescein TGE RNA. Female germline-specific tumor suppressor gld-1 (Caenorhabditis elegans), Q17339. actives 0.44% (n = 320,000);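 active means percent inhibition above a per-plate cutoff, the plate mean of test compounds plus 3 SD, cut at about 30% in these data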;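 further: 0% = DMSO wells with GLD-1 and probe and 100% = wells lacking GLD-1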
MEX-5 binding: MEX-5 zinc finger RNA-binding disruptors – biochemical, C. elegans, fluorescence polarization, MLPCN library, primary screen; Zinc finger protein mex-5 (Caenorhabditis elegans), Q9XUB2; AID 1832, 2009; activity score (negative = inhibition of binding), % at 10 µM; MEX-5/FITC-TCR2 RNA binding; stronger effect = lower value; actives 0.38% (n = 300,000);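 active means inhibition past about -25% in most replicates, and total fluorescence under double the plate's negative control median, limit read from the data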;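 further: 0% = DMSO and -100% = 5 µM competing unlabeled TCR2 RNA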
* marks the source's active call; other numbers are inactive results; ? = inconclusive; / = not tested or not shown; + = active, no number.

SMILES | EBV gp42 inh | eLon inh | Bcl-xL primary | MCL1 BIM primary | GLD-1 TGE inh | MEX-5 binding
CC(=O)c1cn(CC(=O)Nc2ccccc2Cl)c2ccccc12 | / | -4 | 9 | 4 | -1 | 0
O=C(CSc1nc(-c2ccccc2Cl)ns1)NCc1ccc2c(c1)OCO2 | -17 | -7 | 63* | 9 | -6 | 3
COc1ccccc1C(=O)N/C(=C\c1cn(C)c2ccccc12)C(=O)N1CCCC1 | / | -8 | 4 | -2 | -9 | -3
COc1cc(C=C2C(=O)c3ccccc3C2=O)ccc1O | -17 | 3 | 2 | -10 | -6 | -2
Fc1ccccc1/C=N/Nc1ncnc2nc[nH]c12 | 59* | -5 | 2 | 3 | 6 | -8
CCC1C2CN(C(C)=O)CC=C2C(C#N)=C(N)C1(C#N)C#N (stereo unspecified) | -6 | 1 | 19 | 22 | 13 | -4
O=C(NNC(=O)c1cc(Cl)ccc1O)c1cccc(S(=O)(=O)N2CCOCC2)c1 | / | 10 | 9 | 12 | 3 | -27*
CCOC(=O)C(=O)Cc1nc2ccccc2s1 | -10 | -70 | -8 | -6 | 46* | 6
O=C(NCc1ccccn1)C1CCN(S(=O)(=O)c2cc(Cl)ccc2Cl)CC1 | -16 | 7 | 4 | 7 | 5 | 2
O=C(O)COc1ccccc1C(Nc1cccnc1)c1cc(Cl)c2cccnc2c1O (stereo unspecified) | -9 | 13 | / | / | / | -59*
N#Cc1cc2cc3c(cc2nc1SCC(=O)N1CCCC1)OCCO3 | / | 0 | 3 | 1 | 2 | -1
Cc1ccc(-n2nc3c(=O)n(CC(=O)NCCCc4ccccc4)nc(C)c3c2C)cc1 | / | 2 | -2 | -6 | -3 | -1
CCN(CC(=O)Nc1ccc(NC(C)=O)cc1)C(=O)c1cccc(N2C(=O)c3ccccc3C2=O)c1 | / | -6 | / | / | / | /
COc1ccc(OCCCn2cc(/C=C3/C(=N)N4C=C(C)SC4=NC3=O)c3ccccc32)cc1 | 12 | 2 | 1 | 3 | 5 | -7
O=C(c1cc(-c2ccc(Cl)cc2)on1)N1CCCCCC1 | / | -5 | 2 | -3 | 34* | -2
CCCn1nc(C(=O)Nc2ccc(S(=O)(=O)Nc3nccs3)cc2)c2ccccc2c1=O | -5 | -18 | -9 | -14 | -18 | -41*
Cc1ccc(N(C)S(=O)(=O)c2c(C)noc2/C=C/N(C)C)cc1 | / | -30 | -23 | -35 | -10 | -30*
COc1cc(C(CCN2CCCC2)c2c(OC)cc(OC)c3c(-c4ccccc4)cc(=O)oc23)cc(OC)c1OC (stereo unspecified) | -8 | -9 | -3 | -7 | 2 | -48*
COC(=O)CCC(C)C1CCC2C3CCC4CC(O)CCC4(C)C3CC(O)C12C (stereo unspecified) | / | -5 | / | / | / | /
Cc1ccc(C(=O)O)cc1NC(=O)CCc1c(C)noc1C | / | -5 | / | / | / | /
Nn1c(SCC(=O)NC(=O)NCc2ccco2)nnc1-c1ccc(OC(F)F)cc1 | 62* | -13 | -12 | 4 | -3 | 0
Cc1nc(S/C(=C/c2ccc(OCc3ccc(C(=O)O)cc3)cc2)C(=O)O)n[nH]1 | 1 | 7 | 4 | 25 | 5 | -69*
CCC12CCCN3CCc4c(n(c5ccccc45)C(O)(C(=O)OC)C1)C32 (stereo unspecified) | -2 | -9 | 31* | 27 | 19 | -13
COc1cc(C(c2c(C(=O)O)[nH]c3ccccc23)c2c(C(=O)O)[nH]c3ccccc23)ccc1OCc1ccccc1 | / | 1 | 3 | 68* | 0 | ?
N#Cc1c(N)sc(=S)c2c1CCN(Cc1ccccc1)C2 | 84* | / | 144* | 174* | 28 | /
SMILES | EBV gp42 inh | eLon inh | Bcl-xL primary | MCL1 BIM primary | GLD-1 TGE inh | MEX-5 binding
CCCc1c(-c2cccc(Br)c2)ncn1Cc1ccccc1OC | / | 11 | / | / | / | /
COc1ccc(-n2c(N)c(C(=O)Nc3c(C)n(C)n(-c4ccccc4)c3=O)c3nc4ccccc4nc32)cc1 | -1 | 6 | 23 | 23 | 15 | -12
O=C(N=Nc1c(O)[nH]c2ccc(F)cc12)c1ccc(NS(=O)(=O)c2cccs2)cc1 | / | 4 | -3 | 0 | 6 | /
COc1ccc(C2=CC3=CC(=O)C(C)(O)C(=O)C3=CO2)cc1 (stereo unspecified) | / | / | 16 | 27 | 11 | -38*
COc1ccc(-n2cnnc2SCC(=O)Nc2ccccc2F)cc1 | / | -3 | -1 | 0 | 9 | -4
Cc1cccc(N=C2NC(=O)/C(=C3/C(=O)N(C)c4ccccc43)S2)c1C | -8 | 1 | 50* | 35 | 10 | 0
CCOc1cc(N2CCOCC2)c(OCC)cc1NC(C)C(=O)N1CCN(CC)CC1 (stereo unspecified) | -22 | -5 | / | / | / | -28*
O=C(NCc1cc(C(F)(F)F)ccc1Cl)c1cccc2c1C(=O)c1ccc(N3CCCCC3)cc1S2(=O)=O | / | -26 | / | / | 76* | /
COc1ccc(Nc2nc3ccccc3nc2-n2nc(C)cc2C)cc1 | 1 | -8 | -3 | 0 | 0 | -1
Cc1cc2cc(CNC(=O)CCC(=O)O)ccc2n1C | -18 | -4 | 18 | 15 | 17 | -4
CCCN=C1N/C(=C\c2ccco2)C(=O)N1c1ccccc1 | -4 | 0 | 9 | 11 | 20 | -2
Cc1noc(C)c1C(=O)N1CCC1(C)C(=O)NS(=O)(=O)c1ccc(F)cc1F (stereo unspecified) | / | 7 | / | / | / | /
COc1ccc(/C=C2\SC(=O)N(CC(=O)NNC(=O)c3ccccc3O)C2=O)cc1 | 58* | 7 | 6 | 9 | -5 | 0
CN1CCc2c(sc3c2C(=O)NC(c2ccccc2)N3)C1 (stereo unspecified) | -57 | -64 | 41* | 34 | 5 | -10
CCCCOc1nc2ccccc2nc1C(C#N)S(=O)(=O)c1ccccc1 (stereo unspecified) | -7 | -16 | 3 | -1 | 2 | -1
CC(C)CCOP(=O)(c1ccc(N(C)C)cc1)C(Nc1ccccc1)c1ccc(N(C)C)cc1 (stereo unspecified) | -6 | -7 | 3 | 7 | 1 | /
O=C1CCC/C1=c1\s/c(=C\c2cccnc2)c(=O)n1-c1ccccc1 | -22 | -9 | -3 | -10 | 3 | -26*
